# Test results reported in the supplement of paper PMC6555819.
# How the values were obtained:
# Assay in all cases: PBM binding z-score (relative to random genomic background probes); higher = stronger binding; sequences stand for … in GC…GCGATTGACAGCGTAGAATGAAGG
# [1] = test system: PPARg:RXRa DBDmut IVT, anti-RXR (DBD mutation: RXRa K156A/R161A, NR concentration 270 nM, RXRa partner concentration 90 nM)
# Procedure, shortened: (§1)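 For binding z-scores, the reference was random background probes on custom Agilent 4×180K protein-binding microarrays. These arrays were incubated 1 h with ligand-free nuclear receptor dimers in PBS pH 7.4, 2% milk, 0.02% Triton X-100, 1 mM DTT, 0.2 mg/mL BSA and 0.4 mg/ml salmon testes DNA. Fluorescence was scanned after antibody detection of each partner (one per run) and regression-normalized.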
# [2] = test system: PPARg:RXRa IVT, anti-PPARg (NR concentration 270 nM, RXRa partner concentration 90 nM)
# Procedure, shortened: as §1
# [3] = test system: PPARg DBDmut:RXRa IVT, anti-PPARg (DBD mutation: PPARg1 K132A/R137A, NR concentration 270 nM, RXRa partner concentration 90 nM)
# Procedure, shortened: as §1
# [4] = test system: PPARg DBDmut IVT, anti-PPARg (DBD mutation: PPARg1 K132A/R137A, NR concentration 270 nM)
# Procedure, shortened: as §1
# [5] = test system: PPARg homodimer (NR concentration 180 nM)
# Procedure, shortened: as §1
# [6] = test system: PXR:RXRa (NR concentration 270 nM, RXRa partner concentration 90 nM)
# Procedure, shortened: as §1
# [7] = test system: PXR homodimer (NR concentration 270 nM)
# Procedure, shortened: as §1
# [8] = test system: RARa:RXR (NR concentration 270 nM, RXRa partner concentration 90 nM)
# Procedure, shortened: as §1
# [9] = test system: RARa homodimer (NR concentration 270 nM)
# Procedure, shortened: as §1
# [10] = test system: RARb:RXRa (NR concentration 270 nM, RXRa partner concentration 90 nM)
# Procedure, shortened: as §1
# [11] = test system: RARb homodimer (NR concentration 270 nM)
# Procedure, shortened: as §1
# [12] = test system: RARg:RXRa (NR concentration 270 nM, RXRa partner concentration 90 nM)
# Procedure, shortened: as §1
# [13] = test system: RARg homodimer (NR concentration 270 nM)
# Procedure, shortened: as §1
# [14] = test system: RXRa DBDmut IVT, anti-RXR (DBD mutation: RXRa K156A/R161A, NR concentration 90 nM)
# Procedure, shortened: as §1
# [15] = test system: RXRa homodimer (NR concentration 180 nM)
# Procedure, shortened: as §1
# [16] = test system: THRa:RXRa (NR concentration 90 nM, RXRa partner concentration 90 nM)
# Procedure, shortened: as §1
# [17] = test system: THRa homodimer (NR concentration 90 nM)
# Procedure, shortened: as §1
# [18] = test system: VDR homodimer (NR concentration 270 nM)
# Procedure, shortened: as §1
Sequence,PBM binding z-score [1],PBM binding z-score [2],PBM binding z-score [3],PBM binding z-score [4],PBM binding z-score [5],PBM binding z-score [6],PBM binding z-score [7],PBM binding z-score [8],PBM binding z-score [9],PBM binding z-score [10],PBM binding z-score [11],PBM binding z-score [12],PBM binding z-score [13],PBM binding z-score [14],PBM binding z-score [15],PBM binding z-score [16],PBM binding z-score [17],PBM binding z-score [18]
ATCTCTAGGTAACCAAGTTCAGTGAGTGCCGAAC,3.88,2.77,0.349,0.828,0.761,2.12,3.09,0.548,0.845,1.21,1.55,0.591,0.796,1.34,0.412,1.52,0.776,2.83
ACTATTAGTTGAGACGAGGTCAACCGATAGGTTG,0.226,2.11,0.554,1.21,2.65,5.3,2.57,4.97,1.07,3.52,4.05,3.81,3.37,1.57,4.82,4.73,3.82,3.21
ACCGAAAGGTCGTGAGGTGAGTATACAGAAAGGC,0.638,2.23,0.794,0.846,1.51,3.29,-0.242,4.22,0.0801,4,2.84,4.64,4.01,1.74,5.25,3.48,1.28,0.625
ACTTACGGGTCAACCAGGTTATAGCACGCGTATA,3.23,4.21,2.29,2.39,4.29,4.77,1.62,5.34,1.57,4.17,3.43,5.74,5.08,2.31,6.13,3.79,0.987,2.74
TCATATAGGTAAACAGGTGAAAGACCGTAAGTTA,4.76,4.63,1.09,1.03,1.16,0.687,0.35,1.22,1.07,0.77,0.437,0.712,0.452,1.32,1.17,0.539,0.114,0.225
CCTCGGAGGACAGAAGGTCAGGGCTGTCCGCTTT,-0.131,0.148,-1.5,-1.83,1.43,1.65,-0.651,2.13,0.0268,3.47,3.88,3.67,3.54,-0.126,2.22,2.35,0.202,0.107
TAGCCTAGGTTAGATCGGGCCAGTATACGCTATA,-0.639,0.069,-0.497,-0.751,-0.958,-0.294,-0.619,0.00533,-0.589,0.0949,-0.0792,-0.00796,0.127,-0.662,-0.141,2.61,-0.725,-0.374
ATCGAAAGGTAGACGAGGTGAGTATACACCGTTT,0.012,0.628,0.703,0.518,0.162,-0.0156,-0.144,0.31,0.224,0.438,0.107,0.927,0.758,-0.531,0.582,2.01,0.239,-0.467
TCTAGTTGGTCACGGAGGTCACACTCGACGGGTA,2.74,4.57,1.32,0.684,2.95,4.31,1.37,4.2,1.39,3.91,4.42,4.61,4.99,1.2,4.54,3.59,2.56,2.99
TCTCGGAGGACAGGAAGGTCAGAGCTTTCCAGAG,1.52,0.389,-1.38,-1.7,0.357,1.36,-0.0214,1.42,0.192,2.76,3.54,2.42,2.34,0.51,1.69,2.1,0.256,0.37
CTCGAAAGGACGGTTGAGGTGAGTATACGGATAA,-0.361,-0.0316,0.142,0.0698,-0.218,0.0192,0.134,0.512,-0.448,0.634,0.363,0.406,0.541,-0.024,0.139,2.93,0.887,0.0364
ATCGAAAGGTCGACAAGGTGAGTATACACCGTTT,0.456,1.98,1.72,1.65,1.43,2.86,0.683,3.78,0.202,4.02,3.01,4.25,3.99,0.788,4.36,3.65,0.513,0.835
TCATATAGGTATTACAGGTGAAAGTCGGCATCTA,3.05,1.69,0.864,0.68,1.37,0.945,0.656,1.39,1.42,0.578,0.804,0.652,0.438,1.81,1.35,0.854,0.684,0.524
CGTCCAAAGTCAAGGTCAGTGAAAGAGACTCGAA,0.62,0.874,-0.185,-0.414,2.49,2.05,1.01,2.47,0.742,3.62,3.54,3,3.58,1.13,2.53,3.03,2.06,1.29
CCTACAGGGCCATCAGGTCATTGATATCAACGTT,0.49,1.32,-0.452,-0.51,1.27,1.71,0.581,1.89,0.0859,2.38,2.75,2.63,2.35,0.562,1.63,3.26,2.79,1.45
GGTACAGGGTCAGCTAGAGGCCAGAGTATGGAAA,0.482,2.29,0.521,-0.216,2.93,3.37,0.15,4.88,0.0993,4.22,3.27,6.72,4.84,1.01,4.27,3.07,0.717,1.14

Sequence,PBM binding z-score [1],PBM binding z-score [2],PBM binding z-score [3],PBM binding z-score [4],PBM binding z-score [5],PBM binding z-score [6],PBM binding z-score [7],PBM binding z-score [8],PBM binding z-score [9],PBM binding z-score [10],PBM binding z-score [11],PBM binding z-score [12],PBM binding z-score [13],PBM binding z-score [14],PBM binding z-score [15],PBM binding z-score [16],PBM binding z-score [17],PBM binding z-score [18]
ACTGACAGGTGATGAAGGTAACTCAGGCTATCAT,0.252,0.675,0.404,-0.0306,-0.378,-0.393,-0.233,-0.039,0.284,0.224,-0.0164,0.199,0.358,-0.478,0.16,0.769,-0.122,-0.152
CAAACTAGGTCAAGAGGTCAAGGTCCGCTTCCCG,8.52,8.45,0.83,-0.359,5.33,5.88,1.72,7.29,2.29,5.54,5.98,7.92,7.98,2.28,8.06,4.25,3.13,3.74
ATATGTAGGTTACATCCGGGTCAGTCAGGCTATG,7.52,7.34,2.22,1.82,1.39,2.01,0.364,2.42,0.784,1.96,2.61,3.29,1.88,0.541,2.01,3.19,1.66,1.45
CGTCCAAGCTCAGAGAGGTCAGTGAATGCCGAGT,0.269,0.153,-0.648,-1.03,2.06,2.96,0.893,2.85,0.843,2.82,3.56,2.72,2.99,0.551,2.36,2.19,0.794,2.2
ACTCTTAGTTGAGACGAGGGCAACCGATAGGTTG,-0.123,0.386,-0.0171,0.118,-0.417,1.34,-0.122,0.668,-0.22,0.939,1.14,0.56,0.695,0.403,0.46,2.59,0.356,0.844
AGAACGAAGGCAATGAGTTGATAGCACGGGTGGC,-0.602,-0.376,0.0932,-0.515,-1.7,-0.512,-0.132,-0.69,-0.881,-0.477,-1.03,-0.228,-0.122,-0.299,-0.105,-0.732,-1.11,-0.223
CCTATTAGTTGACCATAAGGGCATCCGAAGCTCG,0.225,0.238,0.764,0.611,0.73,0.903,1,0.903,1.97,1.37,1.78,1.12,1.02,0.721,0.568,1.89,1.35,1.26
ACAGACAGGTGTGTGAAGGTAACTCAGCTGGACG,-0.215,-0.0763,-0.159,-0.168,-0.299,-0.399,-0.457,-0.395,-0.0972,-0.265,-0.271,-0.0907,-0.134,-0.313,0.0111,-0.0622,-0.902,-0.49
TCTTGTAGATCAAAGGTTAAGGAAGCCGAAGCCT,2.14,3.75,1.3,0.543,1.02,2.01,-0.532,2.9,0.593,2.11,1.55,1.85,0.852,0.63,3.15,1.39,-0.169,-0.0198
GATACAGGTTCAAGGCCAGAGTACGCGTATTGAT,-0.252,0.582,-0.175,-0.432,1.38,1.9,0.971,1.61,0.647,1.79,1.44,1.82,1.3,3.5,2.13,1.55,0.144,3.82
CCTACTTGGCCAAAAAGGTCATTGATGCCGATAA,1.07,1.98,0.866,0.465,4.5,4.93,2.68,5.78,3.1,3.99,4.05,4.68,4.19,1.55,5.15,3.18,1.06,3.04
CGAACTAGGTCAAGTACAGTGAATCTCCGCACGC,8.4,8.26,1.96,1.97,2.76,1.8,0.0981,2.37,0.517,4.19,3.33,4.45,5.13,2,3.13,3.03,1.56,1.45
TCTAGTTGGTCACGGATGTCACACACGACGGGTA,2.2,2.89,1.14,1.42,1.14,0.836,-0.124,0.724,0.648,1.88,1.57,1.43,1.91,0.683,1.15,0.409,0.417,0.656
AGATGTAGGTTACATCCGGGTCATTCAGGCTATG,7,7.07,0.707,1.29,1.58,3.72,2.06,3.68,-0.0966,2.24,2.87,3.6,2.14,0.74,3.33,3.72,2.08,2.53
ACAGACAGTTGATGAAGGTAACTCAGGCTATCAT,-0.364,-0.0113,0.732,0.538,0.771,0.245,0.258,0.287,0.632,0.225,0.387,0.00583,0.279,0.223,0.183,0.764,0.154,0.0979
